# ChEMBL document CHEMBL3988442, “University of Dundee, Small-Polar-MMV Screening Library” (2021)
# About 960 (1.5%) of roughly 66,000 compounds showed an effect of 50% or more. For the sample, strong results were picked, then their nearest neighbours and some compounds at random.
# Test system: Trypanosoma brucei
# Assay: Trypanosoma brucei 72 hour study
# Type: functional, organism-based
# Design: scale not given: in the data most compounds retested in dose-response had high values
compound,measurement,setting,value
CC(C)CN1CCC2(CCN(Cc3ccc(F)cc3)CC2)C1=O.O=C(O)C(F)(F)F,Percent Effect,"30.3 µM, […]",15.86%
Cc1cccc(CN2CCCCC2c2n[nH]cc2-c2cc(C)no2)c1.Cl (centres undefined),Percent Effect,"30.3 µM, […]",54.66%
Cc1nccc(C2CCCCN2Cc2cccc(F)c2)n1 (centres undefined),Percent Effect,"30.3 µM, […]",-5.435%
Cc1cccc(CN2CCCC2c2cccc(Nc3nccs3)n2)c1 (centres undefined),Percent Effect,"30.3 µM, […]",33.44%
Cc1cccc(CN2CCCC2c2cccc(CCC(=O)O)n2)c1 (centres undefined),Percent Effect,"30.3 µM, […]",-27.55%
Cc1cc(C2CCCN2Cc2cc(-c3ccco3)on2)on1 (centres undefined),Percent Effect,"30 µM, 30.03 µM",-36.29%
Cc1nc(C2CN(Cc3ccccc3C)CCO2)no1 (centres undefined),Percent Effect,"30.3 µM, […]",-23.18%
CN(CC1(O)CCCN(c2ccccn2)C1)C(=O)CCc1cccs1 (centres undefined),Percent Effect,"30.3 µM, […]",19.98%
Cc1ccc(CN(CCCN2CCOCC2)Cc2cnn(C)c2)o1.O=C(O)CC(O)(CC(=O)O)C(=O)O,Percent Effect,"30.3 µM, […]",-8.498%
CCn1nnc2c1C(COCC(=O)N(C)C)CN(Cc1ccco1)C2.O=C(O)C(F)(F)F (centres undefined),Percent Effect,"30.3 µM, […]",-38.68%
Nc1cc(-c2c[nH]nc2C2CCN(C(=O)C3CCCC3)C2)ccn1 (centres undefined),Percent Effect,"30.3 µM, […]",38.23%
CC(O)(CNC(=O)c1cccnc1-n1cccn1)c1ccsc1 (centres undefined),Percent Effect,"30 µM, 30.03 µM",-28.28%
CN(C)Cc1cn2c(n1)CN(C(=O)Cc1ccsc1)CC2.O=C(O)C(F)(F)F,Percent Effect,"30 µM, 30.03 µM",-42.4%
Cc1ccc(N2CCCC(c3[nH]ncc3Cc3ccccc3)C2)nn1 (centres undefined),Percent Effect,"30 µM, 30.03 µM",42.86%
Cc1ccc(C)c(CSc2nnc(C(N)C(C)C)o2)c1.Cl (centres undefined),Percent Effect,"30 µM, 30.03 µM",-51.12%
CNC(=O)c1ccc(CN(C)C(=O)Nc2nnc(C(C)C)s2)cc1,Percent Effect,"30 µM, 30.03 µM",1.168%
CC(C)n1ccnc1C1CCCN(c2ccccn2)C1 (centres undefined),Percent Effect,"30 µM, 30.03 µM",54.17%
COc1cccc(NC(=O)N(CCO)Cc2ccsc2)c1,Percent Effect,"30 µM, 30.03 µM",51.17%
Nc1cc(-c2c[nH]nc2C2CCCCN2C(=O)C2CCCC2)ccn1 (centres undefined),Percent Effect,"30.3 µM, […]",11.59%
Nc1ncc2c(n1)CN(C1CCCC1)C2=O,Percent Effect,"30 µM, 30.03 µM",49.38%
CCS(=O)(=O)c1ccccc1N1CCC(NC(=O)NC2CCCC2)CC1,Percent Effect,"30 µM, 30.03 µM",7.94%
C1CC(N2Cc3nnn(CC4CC4)c3C(COCC3CC3)C2)C1.O=C(O)C(F)(F)F (centres undefined),Percent Effect,"30.3 µM, […]",-49.13%
CC(C)N(C)Cc1cnc2n1CCN(C(=O)Cc1ccsc1)C2.O=C(O)C(F)(F)F,Percent Effect,"30 µM, 30.03 µM",-22.47%
Cc1nc(CN2CCC3(CC2)NC(=O)CC3c2ccccc2)cs1.O=C(O)C(F)(F)F (centres undefined),Percent Effect,"30.3 µM, […]",10.42%
COc1ccc(-c2nc3c([nH]2)CCCNC3=O)cc1OC,Percent Effect,"30 µM, 30.03 µM",-51.91%
CO[C@H]1CCN(c2ccc(C)nn2)[C@H]1Cc1cnn(C)c1,Percent Effect,"30 µM, 30.03 µM",12.56%
CN(C)c1ccc(-c2cc(C(=O)O)cc(S(=O)(=O)NC3CC3)c2)cc1,Percent Effect,"30 µM, 30.03 µM",102.4%
Cc1nn(C)c(C)c1CCn1cncc1-c1ccc2c(c1)CC(C)N2C.Cl (centres undefined),Percent Effect,"30.3 µM, […]",26.67%
N#Cc1cn(C2CC2)c(=O)n(Cc2ncc(-c3cccs3)o2)c1=O,Percent Effect,"30.3 µM, […]",55.83%
Cl.O=C(CCN1CCCC1)Nc1c2c(cc3c1CCC3)CCC2,Percent Effect,"30 µM, 30.03 µM",0.04304%
C/N=C1\c2cc3cc(OC)ccc3n2CCN1C.Cl,Percent Effect,"30 µM, 30.03 µM",-36.23%
Cc1cc(C(F)(F)F)nc(CCNC(C)Cn2ccnc2)n1 (centres undefined),Percent Effect,"30 µM, 30.03 µM",-48.3%
COc1cc(C(=O)NC(C)c2cccs2)cc2c1OCCO2 (centres undefined),Percent Effect,"30.3 µM, […]",6.204%
CCc1ccc(CN2Cc3nccn3CC(CN3CCOCC3)C2)o1.O=C(O)C(F)(F)F.O=C(O)C(F)(F)F.O=C(O)C(F)(F)F (centres undefined),Percent Effect,"30 µM, 30.03 µM",29.13%
Cc1ccsc1C(=O)N1CCC2(CC(N(C)c3ccncn3)C2)C1 (centres undefined),Percent Effect,"30.3 µM, […]",-9.037%
O=C(Nc1ccc(F)cc1)N1C[C@H]2C[C@H](C(=O)N3CCCC3)[C@@H](C1)O2,Percent Effect,"30.3 µM, […]",-4.677%
CCc1c(C)nc(-n2nc(-c3cccs3)cc2N)[nH]c1=O,Percent Effect,"30 µM, 30.03 µM",63.75%
Cc1nc(-n2nc(-c3cccs3)cc2N)[nH]c(=O)c1C,Percent Effect,"30 µM, 30.03 µM",6.214%
Cc1cc(=O)[nH]c(-n2nc(-c3cccs3)cc2N)n1,Percent Effect,"30 µM, 30.03 µM",-18.7%
Nc1c(N2CCOCC2)ncnc1N1CCOCC1,Percent Effect,"30.3 µM, […]",-8.78%
same,Percent Effect,"10 mM, 10 mM as filed; unlikely as a test dose",-35.44%
CCN1CC2(CC1=O)CN(Cc1ccco1)CCN(C(=O)C(C)C)C2.O=C(O)C(F)(F)F (centres undefined),Percent Effect,"30 µM, 30.03 µM",0.2286%
Cc1ccc(CN(CCCn2ccnc2)Cc2c(F)cccc2F)s1.O=C(O)CC(O)(CC(=O)O)C(=O)O,Percent Effect,"30.3 µM, […]",-13.01%
CN(Cc1ccncc1)Cc1cnn(-c2ccc(F)cc2)c1,Percent Effect,"30 µM, 30.03 µM",-38.94%
O=C(Cc1ccccc1Cl)Nc1cc(N2CCCC2)ncn1,Percent Effect,"30 µM, 30.03 µM",-11.61%
O=C(Cc1c(F)cccc1Cl)Nc1cc(N2CCCC2)ncn1,Percent Effect,"30 µM, 30.03 µM",-1.859%
O=C(Cc1c(F)cccc1Cl)Nc1cc(N2CCOCC2)ncn1,Percent Effect,"30 µM, 30.03 µM",100.3%
O=C(Cc1ccc(Cl)cc1)N1CCC(O)(C(F)(F)F)C1 (centres undefined),Percent Effect,"30.3 µM, […]",-19.5%
Cc1cccc(OCc2ccc(C(=O)N3N=CCC3(O)C(F)(F)F)o2)c1 (centres undefined),Percent Effect,"30.3 µM, […]",67.46%
